The list is not random: actives were taken first. Their share in the collection is about 2.2%.
PAX8 reporter – inhibitors of PAX8-driven TPO luciferase reporter, primary screen, RMG-I cells, single concentration; SteadyGlo, 24 h; inhibition, % at 12.6 µM; actives 1.2% (n = 360,000);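 active means mean replicate inhibition at least 60% with every replicate also reaching 60%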;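 further: luciferase light reporting Pax8 driven TPO promoter activity; plate controls were median of neutral control wells for no effect and mitoxantrone controls for full effect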
Shn3 inh set2 – reduction of Shn3 3'UTR firefly luciferase signal, primary screen, Schnurri-3 inhibitor project, cell-based, Clone20 osteoblasts, set 2; Clone20 osteoblast Shn3 3'UTR firefly luciferase, 24 h; inhibition, % at 12.5 µM; actives 0.52% (n = 360,000);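 active means mean inhibition of at least 75% with every replicate also reaching 75%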;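 further: 0% = median of neutral control wells and 100% = pilot-screen positive control compound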
LGR2 antag – inhibitors of bursicon-induced LGR2 CRE-luciferase signal, primary screen, cell-based, HEK293, CRE-luciferase reporter, bursicon stimulation; AID 720647, 2013; inhibition, % at 9.99 µM; Drosophila bursicon receptor LGR2 (rickets); bursicon-stimulated, 4 h; actives 0.35% (n = 380,000);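 active means drop in luminescence signal, shown as inhibition above about 50% in the replicate tests, limit read from the data, passing the limit was not always enough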;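 further: agonist challenge used bursicon conditioned medium at about half maximal strength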
MITF TRPM1 inh – inhibitors of MITF-dependent TRPM1 promoter reporter, primary screen, cell-based, SK-MEL-5, single point, luciferase. SK-MEL-5 TRPM1 promoter luciferase, 24 h. inhibition, % at 12.5 µM. actives 0.83% (n = 330,000). AID 488899, 2010;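 active means mean inhibition across replicates of 60% or more, whatever share of single replicates reaches that level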
LMP1 NFkB inh – EBV LMP1-driven NF-kappaB luciferase reporter inhibitors, primary screen, cell-based, luminescence, single point | LMP1-induced NF-kappaB luciferase reporter cells | inhibition, % at 12.5 µM | actives 0.69% (n = 350,000); in the data active means inhibition above about 41%;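 further: 0% = neutral control wells and 100% = reference inhibitor control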
EWS-Fli block – EWS/Fli-driven NR0B1 reporter inhibitors, primary screen, A673 cells, NR0B1 luciferase, luminescence, MLPCN library; viability-normalised; actives 0.67% (n = 350,000); inhibition, % at 12.6 µM; AID 651661, 2012;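 active means mean inhibition of at least 50% after viability correction, with every replicate also passing that limit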;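 further: firefly luciferase signal divided by Alamar Blue viability fluorescence both relative to DMSO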
Starred values were filed as active, the others as inactive; · = not tested or not shown.

SMILES	PAX8 reporter	Shn3 inh set2	LGR2 antag	MITF TRPM1 inh	LMP1 NFkB inh	EWS-Fli block
CN(Cc1c(C(=O)N/N=C/c2cccc(O)c2)nnn1-c1nonc1N)C1CCCCC1	4	-1	2	8	1	·
C[C@H]1CN([C@@H](C)CO)C(=O)c2c(c3ccccc3n2C)-c2ccccc2CO[C@H]1CN(C)S(=O)(=O)c1ccc(C(F)(F)F)cc1	85*	·	3	·	·	11
COc1ccc(Nc2nc(Nc3ccc(OC)cc3)nc(-n3[nH]c(=O)c(C)c3C)n2)cc1	·	81*	·	3	27	·
CCN(CC)c1cc(C)c2cc(NC(=O)c3cccs3)ccc2n1	-13	-13	-22	-46	3	-18
C=CCN1CCN(C(CC(C)C)c2nnnn2CCOC)CC1 (configuration not stated)	·	2	·	2	49*	·
CC(=O)Nc1ccc(OCC(O)CNC2CCCC2)cc1 (configuration not stated)	·	-1	1	-15	-5	·
CC(C)N(C(=O)[C@H]1C[C@H](CC(=O)NCC23CC4CC(CC(C4)C2)C3)C(=O)N2CCc3c([nH]c4ccc(Cl)cc34)[C@]12C)C(C)C	67*	62	13	19	-5	3
C[C@@H]1CCCCO[C@H](CN(C)Cc2ccc(C(=O)O)cc2)[C@H](C)CN([C@H](C)CO)C(=O)c2cc(NC(=O)CCCN(C)C)ccc2O1	-10	·	-4	·	·	-5
O=C1CC(=O)Nc2cc(S(=O)(=O)Nc3ccc(F)cc3Cl)ccc2N1	-20	-5	14	12	0	-4
CC(Cc1cccs1)NC(=O)Nc1cccc(Cl)c1 (configuration not stated)	-29	11	·	-21	-15	·
O=C(O)c1ccc(C(=O)O)c(C(=O)c2ccc(NC(=O)c3ccccc3)cc2)c1	9	-8	-16	12	60*	9
Cc1ccc2[nH]cc(/C=C/c3cc[n+](C)cc3)c2c1	78*	39	16	38	14	60*
O=C(NCCc1ccccc1)C1Cc2c(-c3ccc4c(c3)OCO4)ccnc2O1 (configuration not stated)	6	0	0	·	·	-4
CNC[C@H]1OCCCC[C@H](C)Oc2ccc(NC(=O)Nc3c(C)noc3C)cc2C(=O)N([C@H](C)CO)C[C@@H]1C	-2	·	12	·	·	-10
COc1ccc(CNC(=O)c2cccc3c(-c4cccnc4)coc23)cc1OC	14	88*	-3	·	·	17
CC(=O)N(C)C[C@H]1Oc2ncc(C3=CCCC3)cc2C(=O)N([C@H](C)CO)C[C@@H]1C	·	·	3	·	·	-8
C=CC(=O)N1C/C(=C/c2ccc(Cl)cc2)C(=O)/C(=C\c2ccc(Cl)cc2)C1	110*	97*	104*	98*	86*	77*
C/C(=N\Nc1ncnc2sc(C)c(C)c12)c1ccccn1	58	89*	-3	67*	84*	7
Brc1ccc(CN2CCN(Cc3c[nH]c4ccccc34)CC2)cc1	12	15	0	2	-3	21
CCOc1cc(/C=C\[N+](=O)[O-])ccc1OCC(=O)Nc1ccccc1C	·	95*	·	91*	22	·
C[C@H](CO)N1C[C@H](C)[C@@H](CN(C)C(=O)Nc2ccc(F)cc2)Oc2ccc(NC(=O)C3CCCCC3)cc2C1=O	7	·	16	·	·	2
COC(=O)c1ccc(NCc2cc(O)ccc2O)cc1O	35	70	42	-6	-61	57*
CCn1c2ccccc2c2cc(CNCc3ccc(OC)cc3OC)ccc21	18	81	102*	22	10	38
C[C@@H]1CN([C@H](C)CO)C(=O)c2cccc(NC(=O)Nc3ccc(F)cc3)c2O[C@H]1CN(C)S(=O)(=O)c1ccc(Cl)cc1	-7	·	-14	·	·	2
C[C@H](CO)N1C[C@H](C)[C@@H](CN(C)C(=O)CCN2CCCCC2)Oc2ncc(C#CCN(C)C)cc2C1=O	-6	·	-2	·	·	-7
SMILES	PAX8 reporter	Shn3 inh set2	LGR2 antag	MITF TRPM1 inh	LMP1 NFkB inh	EWS-Fli block
CN(C(=O)COC(=O)C1CCN(S(=O)(=O)c2c(Cl)cccc2Cl)CC1)C1CCS(=O)(=O)C1 (configuration not stated)	113*	7	-13	-10	2	-2
NC(=O)[C@H]1CC2(CC(c3cccc(NC(=O)COc4ccc(Cl)cc4)c3)=NO2)CN1C(=O)C(c1ccccc1)c1ccccc1 (some centres not stated)	89*	-2	-2	45	11	10
Cc1noc(C)c1S(=O)(=O)N(C)C[C@H]1Oc2c(cccc2N(C)C)C(=O)N([C@@H](C)CO)C[C@H]1C	-8	·	12	·	·	-8
C/C(=C\CNc1ncnc2nc[nH]c12)CO	·	16	-8	-4	-6	2
CC(=O)N(Cc1ccc(F)cc1)C1=C(NCc2ccccc2)C(=O)c2ccccc2C1=O	·	83	·	98*	53*	·
O=C(NC1CCCCCC1)c1cc2ccccc2oc1=O	-187	-8	17	-71	-28	29
CCC(=O)N1C[C@H](O)COC[C@H]2O[C@H](CC(=O)NCc3ccccc3Cl)CC[C@@H]21	·	·	-9	·	·	·
C[C@H]1CCCCO[C@H](CN(C)CC2CCCCC2)[C@@H](C)CN([C@@H](C)CO)C(=O)c2cc(NS(=O)(=O)c3ccc(F)cc3)ccc2O1	27	·	-14	·	·	4
CO[C@H]1CN(C)C(=O)c2cc(NS(=O)(=O)c3c(C)noc3C)ccc2OC[C@H](C)NC[C@@H]1C	·	·	12	·	·	1
C[C@H](CO)N1C[C@H](C)[C@H](CN(C)S(=O)(=O)c2ccc(F)cc2)OCc2ccccc2-c2c(n(C)c3ccccc23)C1=O	·	·	26	·	·	-1
COc1cc(NC(=O)N2CCNC2=O)cc(C(=O)Nc2cccc(C(F)(F)F)c2)c1	63*	9	-5	10	15	59*
CCC[C@@H](CN[C@@H](CNC)C(C)C)NCCCCc1ccccc1	14	55	12	90*	-2	12

Source: PubChem (Broad Institute)
